This excerpt belongs to a sample that is enriched for hits.
Methyltransferases: Primary Screen for Target Class Profiling of Small Molecule Inhibitors of Methyltransferases. AID 1745853, 2022. purified enzyme, MTase-Glo SAH luminescence; active compounds read low. 3.9% of 25,000 active. calls only at 40 µM; call rule not given here
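Each enzyme was assayed with SAM and its substrate. SAH formation detected by MTase-Glo luminescence; single-point 40 uM screen[…].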
The depositor's hits bear a star; i = inactive; + = active, no number. % is set by controls: 0 for no effect and ±100 for the full control effect.

SMILES	Methyltransferases
Cc1ccc(C)c(NC(=O)N2Cc3ccccc3-n3cccc3C2c2ccc(N(C)C)cc2)c1 (stereo unspecified)	i
O=C(NC1CCCC1)N1Cc2ccccc2-n2cccc2C1c1cccs1 (stereo unspecified)	i
COc1ccc(OC)c(NC(=O)N2Cc3ccccc3-n3cccc3C2c2cc(F)cc(F)c2)c1 (stereo unspecified)	i
COc1ccc(NC(=O)N2Cc3ccccc3-n3cccc3C2c2ccc(SC)cc2)cc1OC (stereo unspecified)	i
COc1cccc(CNC(=O)N2Cc3ccccc3-n3cccc3C2C(C)C)c1 (stereo unspecified)	i
Cc1cccc(NC(=O)N2Cc3ccccc3-n3cccc3C2c2cccc(C)c2)c1 (stereo unspecified)	i
CN1CC[C@@]2(C)c3cc(O)ccc3N(C)C12 (stereo partly specified)	+
CCOC(=O)Cc1ccc(NC(=O)N2Cc3ccccc3-n3cccc3C2CC)cc1 (stereo unspecified)	i
CC1c2cccn2-c2ccccc2CN1C(=O)Nc1ccc(F)c(Cl)c1 (stereo unspecified)	i
C=C(CO)C(=O)O[C@H]1CC(=C)[C@@H]2C[C@H](O)C(=C)[C@@H]2[C@H]2OC(=O)C(=C)[C@@H]21	+
COc1ccc(C2c3cccn3-c3ccccc3CN2C(=O)CCC(=O)NC2CCCCC2)cc1 (stereo unspecified)	i
CCc1ccccc1NC(=O)N1Cc2ccccc2-n2cccc2C1c1ccc(OC)cc1 (stereo unspecified)	i
O=C(Nc1ccc(F)c(Cl)c1)N1Cc2ccccc2-n2cccc2C1c1ccccc1 (stereo unspecified)	i
Cc1ccc(C)c(NC(=O)N2Cc3ccccc3-n3cccc3C2c2ccccc2Cl)c1 (stereo unspecified)	i
CNCCc1c[nH]c2ccc(O)cc12	i
CCc1ccc(C2c3cccn3-c3ccccc3CN2C(=O)NCc2ccc(F)cc2)cc1 (stereo unspecified)	i
CCOc1ccc(C2c3cccn3-c3ccccc3CN2C(=O)Nc2ccc(OC)cc2OC)cc1 (stereo unspecified)	i
COc1ccc(NC(=O)N2Cc3ccccc3-n3cccc3C2C(C)C)cc1OC (stereo unspecified)	i
Cc1ccc(C2c3cccn3-c3ccccc3CN2C(=O)Nc2ccc(Cl)cc2)cc1 (stereo unspecified)	i
CCOC(=O)c1ccc(NC(=O)N2Cc3ccccc3-n3cccc3C2c2cccs2)cc1 (stereo unspecified)	i
CCc1ccc(NC(=O)N2Cc3ccccc3-n3cccc3C2c2ccccc2C)cc1 (stereo unspecified)	i
O=C(Nc1ccc2c(c1)OCCO2)N1Cc2ccccc2-n2cccc2C1c1ccccc1 (stereo unspecified)	i
CCOC(=O)Cc1ccc(NC(=O)N2Cc3ccccc3-n3cccc3C2c2ccccc2)cc1 (stereo unspecified)	i
COc1ccc(NC(=O)N2Cc3ccccc3-n3cccc3C2c2ccccc2C)c(OC)c1 (stereo unspecified)	i
Cc1cccc(C2c3cccn3-c3ccccc3CN2C(=O)Nc2cccc(C)c2C)c1 (stereo unspecified)	i
SMILES	Methyltransferases
CCOc1ccc(NC(=O)N2Cc3ccccc3-n3cccc3C2c2ccc(C)cc2)cc1 (stereo unspecified)	i
CCOC(=O)CNC(=O)N1Cc2ccccc2-n2cccc2C1c1ccccc1Cl (stereo unspecified)	i
CCC1c2cccn2-c2ccccc2CN1C(=O)Nc1ccccc1 (stereo unspecified)	i
O=S1(=O)N(CCN2CC=C(c3c[nH]c4cc(F)ccc34)CC2)c2cccc3c2N1CCC3	+
COc1cc(N2CCN(C)CC2)ccc1N	+
CC(C)CCNC(=O)N1Cc2ccccc2-n2cccc2C1c1ccccc1 (stereo unspecified)	i
Cc1c2ccncc2c(C)c2c1[nH]c1ccccc12	+
N#Cc1cn([C@@H]2O[C@H](CO)[C@H](O)[C@@H]2O)c2ncnc(N)c12	+
CN(N=O)c1cc(O)ccc1O	+
Cc1ccc(NC(=O)N2Cc3ccccc3-n3cccc3C2c2cccs2)cc1F (stereo unspecified)	i
Cc1ccc(NC(=O)N2Cc3ccccc3-n3cccc3C2c2cccc(Cl)c2)cc1 (stereo unspecified)	i
CC1C/C=C/C(O)C(O)CC/C=C/c2cc(O)cc(O)c2C(=O)O1 (stereo unspecified)	i
CCC1c2cccn2-c2ccccc2CN1C(=O)Nc1cccc(Cl)c1 (stereo unspecified)	i
Cc1ccc(C2c3cccn3-c3ccccc3CN2C(=O)Nc2ccc(F)cc2)cc1 (stereo unspecified)	i
CCC(CC)c1cc([C@H]2CN3CC[C@H]2C[C@@H]3CNC(=O)C2CCC2)nc(-c2ccncc2)n1	i
Cc1cccc(C2c3cccn3-c3ccccc3CN2C(=O)Nc2cccc(Br)c2)c1 (stereo unspecified)	i
O=C(Nc1ccc(Br)cc1F)N1Cc2ccccc2-n2cccc2C1c1cccs1 (stereo unspecified)	i
N[C@@H](Cn1oc(=O)[nH]c1=O)C(=O)O	i
N#Cc1ccc(N2CCN(C(=O)COc3ccc4[nH]cc(CCN)c4c3)CC2)cc1	+
CN1CCC[C@@H]1Cc1c[nH]c2ccc(Nc3ncccc3[N+](=O)[O-])cc12	+
CCCNC(=O)N1Cc2ccccc2-n2cccc2C1c1ccc(C)cc1 (stereo unspecified)	i
CCOC(=O)CNC(=O)N1Cc2ccccc2-n2cccc2C1c1cccs1 (stereo unspecified)	i
COc1ccc(NC(=O)N2Cc3ccccc3-n3cccc3C2c2cccs2)cc1 (stereo unspecified)	i
COC(=O)c1cccc(NC(=O)N2Cc3ccccc3-n3cccc3C2c2cccs2)c1 (stereo unspecified)	i
CC(C)NC(=O)NC[C@H]1C[C@@H]2CCN1C[C@@H]2CN1CCC(Cc2ccccc2)CC1	i
SMILES	Methyltransferases
COc1ccc(-c2cc([C@H]3CN4CC[C@H]3C[C@@H]4COC(=O)NC3CCCCC3)nc(C)n2)cc1	i
CCCN(CCC)[C@@H]1CCc2ccc3[nH]c(C#N)cc3c2C1	+
CS(=O)(=O)NC[C@H]1C[C@@H]2CCN1C[C@@H]2CN1CCc2ccccc2C1	i
COc1cccc(NC(=O)N2Cc3ccccc3-n3cccc3C2c2cc(F)cc(F)c2)c1 (stereo unspecified)	i
COc1cccc(CNC(=O)N2Cc3ccccc3-n3cccc3C2c2ccc(Cl)cc2)c1 (stereo unspecified)	i
O=C(NC1CCCC1)N1Cc2ccccc2-n2cccc2C1c1cc(F)cc(F)c1 (stereo unspecified)	i
CCc1ccc(C2c3cccn3-c3ccccc3CN2C(=O)Nc2ccc(F)c(Cl)c2)cc1 (stereo unspecified)	i
NC(=O)CI	+
COc1ccc(C2c3cccn3-c3ccccc3CN2C(=O)Nc2cccc(SC)c2)cc1 (stereo unspecified)	i
CCC1c2cccn2-c2ccccc2CN1C(=O)Nc1cc(C)cc(C)c1 (stereo unspecified)	i
CCOc1ccccc1NC(=O)N1Cc2ccccc2-n2cccc2C1c1ccc(SC)cc1 (stereo unspecified)	i
CCc1ccc(C2c3cccn3-c3ccccc3CN2C(=O)Nc2ccc(OC)c(OC)c2)cc1 (stereo unspecified)	i
CCCN(CCC)[C@@H]1CCc2cccc(O)c2C1	i

High-throughput results (PubChem BioAssay)
